# According to PubChem BioAssay (EPA / NIEHS):
# Values joined by “and” are separate entries in the source; they are usually repeats but may differ in a detail not shown here. Equal values may be shown once. Records with an inconclusive call do not appear. Active and inactive are the calls of the source. Rule for the calls: active = hit-call score of the fitted dose curve at least 0.9, where 1 is the maximum; inconclusive = response in the unintended direction; inactive = score below 0.9.
# Columns and labels:
# [1] = target: human Thromboxane A2 Receptor (TXA2), TBXA2R (gene 6915) (UniProt P21731); experiment: NVS_GPCR_hTXA2: NovaScreen (NVS) G Protein-Coupled Receptor Assay for human Thromboxane A2 Receptor (TXA2) (AID 2283282);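 note: actives reduce bound radioligand signal relative to DMSO baseline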
# Procedure, shortened: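 Biochem binding, human platelets, cell-free; competitive radioligand displacement; 1 h; filter radiodetection. 25 uM duplicate primary, conc. series secondary; DMSO neg. ctrl.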
# [2] = target: mouse Cholecystokinin, CCK1 Receptor (CCKA), Cckar (gene 12425) (UniProt O08786); experiment: NVS_GPCR_mCCKAPeripheral: NovaScreen (NVS) G Protein-Coupled Receptor Assay for mouse Cholecystokinin, CCK1 Receptor (CCKA) (AID 2283285)
# Procedure, shortened: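 Chemicals were first screened in duplicate at 25 uM, with those meeting threshold (e.g., 30% inhibition) retested in singleton concentration series to 50 uM maximum. Binding of radioligand to mouse pancreatic membranes was read after 2 h by filtration and scintillation counting.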
# [3] = target: human Opioid Receptor Mu (Opiate Mu), OPRM1 (gene 4988) (UniProt P35372); experiment: NVS_GPCR_hOpiate_mu: NovaScreen (NVS) G Protein-Coupled Receptor Assay for human Opioid Receptor Mu (Opiate Mu) (AID 2283290);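 note: hits lower bound tracer signal versus DMSO meaning displacement of the ligand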
# Procedure, shortened: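 Cell-free radioligand binding to membranes from CHO cells expressing the receptor; bound tracer measured by filter-based scintillation counting 2.5 hours after dosing. Loss of signal versus DMSO baseline reflects displacement; primary screen at 25 uM in duplicate, actives followed up in concentration series.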
# [4] = target: rat Gamma-Aminobutyric Acid Type B Receptor (GABBR), Gabbr1 (gene 81657) (UniProt Q9Z0U4); experiment: NVS_GPCR_rGABBR: NovaScreen (NVS) G Protein-Coupled Receptor Assay for rat Gamma-Aminobutyric Acid Type B Receptor (GABBR) (AID 2283301)
# Procedure, shortened: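 Rat cortical membrane preparation, competitive radioligand binding for 1 h with filtration and scintillation readout. Actives from duplicate single-point 25 uM screening proceeded to concentration series with 50 uM top concentration.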
# [5] = target: mouse Cholecystokinin, CCK2 Receptor (CCKB), Cckbr (gene 12426) (UniProt P56481); experiment: NVS_GPCR_mCKKBCentral: NovaScreen (NVS) G Protein-Coupled Receptor Assay for mouse Cholecystokinin, CCK2 Receptor (CCKB) (AID 2283293)
# Procedure, shortened: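 Mouse forebrain membrane preparation incubated 2 h with chemical and radioligand; bound radioactivity counted after filtration. Single-concentration duplicate screen at 25 uM, then concentration series to 50 uM max for hits, DMSO as baseline.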
# [6] = target: human Orphanin, Opioid Related Nociceptin Receptor 1 (ORL1), OPRL1 (gene 4987) (UniProt P41146); experiment: NVS_GPCR_hORL1: NovaScreen (NVS) G Protein-Coupled Receptor Assay for human Orphanin, Opioid Related Nociceptin Receptor 1 (ORL1) (AID 2283283)
# Procedure, shortened: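 Cell-free binding using HEK293-derived receptor protein: radioligand displacement measured by filter scintillation 1 hour after dosing. Primary testing at 25 uM in duplicate, followed by singleton concentration series up to 50 uM; DMSO served as negative control.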
# [7] = test system: 5-hydroxytryptamine receptor 2C (pig); experiment: NVS_GPCR_p5HT2C: NovaScreen (NVS) G Protein-Coupled Receptor Assay for pig Serotonin, 5-Hydroxytryptamine Receptor 2C (5HT2C) (AID 2283288)
# Procedure, shortened: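 Radioligand displacement on membranes from pig choroid plexus, detected by filter scintillation counting after 1 h. Tested first at a single 25 uM in duplicate, then in concentration-response for actives; DMSO served as baseline.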
# [8] = target: rat Serotonin, 5-Hydroxytryptamine Receptor 1 (5HT1), Non-Selective Binding, Htr1a (gene 24473) (UniProt P19327); experiment: NVS_GPCR_r5HT1_NonSelective: NovaScreen (NVS) G Protein-Coupled Receptor Assay for rat Serotonin, 5-Hydroxytryptamine Receptor 1 (5HT1), Non-Selective Binding (AID 2283286)
# Procedure, shortened: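 Binding of a radioligand to rat cortex membranes is read by filtration and scintillation counting after 1 h. Compounds were screened at 25 uM in duplicate. Actives were then titrated to a top of 50 uM. DMSO is the baseline.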
# [9] = test system: rabbit Platelet Activating Factor Receptor (PAF), gene 100354046; experiment: NVS_GPCR_rabPAF: NovaScreen (NVS) G Protein-Coupled Receptor Assay for rabbit Platelet Activating Factor Receptor (PAF) (AID 2283287)
# Procedure, shortened: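 Rabbit platelet membrane preparation; radioligand displacement read by filter-based scintillation counting 1 h after dosing, loss of signal versus DMSO. Primary screen in duplicate at 25 uM, actives followed up in concentration series.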
# [10] = target: rat Adrenergic, Alpha 1, Non-selective Receptor (Adra1), Adra1a (gene 29412) (UniProt P43140); experiment: NVS_GPCR_rAdra1_NonSelective: NovaScreen (NVS) G Protein-Coupled Receptor Assay for rat Adrenergic, Alpha 1, Non-selective Receptor (Adra1) (AID 2283289)
# Procedure, shortened: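 Chemicals first screened in duplicate at 25 uM, then actives tested in concentration series up to 50 uM. Binding measured as displacement of radioligand from rat forebrain membrane receptors, 1 h, filtration with scintillation readout; DMSO baseline.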
# [11] = target: guinea pig Serotonin, 5-Hydroxytryptamine Receptor 4 (5HT4), HTR4 (gene 100135548) (UniProt O70528); experiment: NVS_GPCR_g5HT4: NovaScreen (NVS) G Protein-Coupled Receptor Assay for guinea pig Serotonin, 5-Hydroxytryptamine Receptor 4 (5HT4) (AID 2283294)
# Procedure, shortened: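 Compounds first screened in duplicate at 25 uM, actives followed up in concentration series. Binding measured as displacement of specific radioligand from guinea pig striatal membranes, 1 h, filter-based scintillation read-out versus DMSO baseline.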
# [12] = target: rat Serotonin, 5-Hydroxytryptamine Receptor (5HT), Non-Selective Binding, Htr1a (gene 24473) (UniProt P19327); experiment: NVS_GPCR_r5HT_NonSelective: NovaScreen (NVS) G Protein-Coupled Receptor Assay for rat Serotonin, 5-Hydroxytryptamine Receptor (5HT), Non-Selective Binding (AID 2283295)
# Procedure, shortened: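 Rat cortex membrane preparation incubated 1 h with radioligand and test chemical; bound radioactivity counted after filtration. Screening began in duplicate at 25 uM with concentration-series follow-up; fitting relative to DMSO.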
# [13] = target: rat Adrenergic, Alpha 1A Receptor (Adra1A), Adra1a (gene 29412) (UniProt P43140); experiment: NVS_GPCR_rAdra1A: NovaScreen (NVS) G Protein-Coupled Receptor Assay for rat Adrenergic, Alpha 1A Receptor (Adra1A) (AID 2283296)
# Procedure, shortened: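 Filter radiodetection after 1 h competitive binding on CEC-pretreated rat cortical membranes. Duplicate single-point screening at 25 uM; active chemicals retested across concentration series.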
# [14] = test system: rat Adrenergic, Alpha 1B Receptor (Adra1B), gene 24173; experiment: NVS_GPCR_rAdra1B: NovaScreen (NVS) G Protein-Coupled Receptor Assay for rat Adrenergic, Alpha 1B Receptor (Adra1B) (AID 2283297)
# Procedure, shortened: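 Filter-binding radioligand competition on membranes from rat liver, read after 1 h by scintillation counting. Single-concentration duplicate screen at 25 uM, followed by concentration-response on actives, normalised to DMSO.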
# [15] = target: rat Adrenergic Receptor, Alpha 2 (Adra2), Non-selective Binding, Adra2a (gene 25083) (UniProt P22909); experiment: NVS_GPCR_rAdra2_NonSelective: NovaScreen (NVS) G Protein-Coupled Receptor Assay for rat Adrenergic Receptor, Alpha 2 (Adra2), Non-selective Binding (AID 2283299)
# Procedure, shortened: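 Filter-based scintillation counting of radioligand binding to rat cortical membrane receptors, measured 1.25 hours post-dosing; loss of signal versus DMSO indicates displacement. Initial single-concentration duplicate at 25 uM, then concentration series.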
# Chain of human Opioid Receptor Mu (Opiate Mu), OPRM1 (gene 4988) (P35372 whole entry, looked up): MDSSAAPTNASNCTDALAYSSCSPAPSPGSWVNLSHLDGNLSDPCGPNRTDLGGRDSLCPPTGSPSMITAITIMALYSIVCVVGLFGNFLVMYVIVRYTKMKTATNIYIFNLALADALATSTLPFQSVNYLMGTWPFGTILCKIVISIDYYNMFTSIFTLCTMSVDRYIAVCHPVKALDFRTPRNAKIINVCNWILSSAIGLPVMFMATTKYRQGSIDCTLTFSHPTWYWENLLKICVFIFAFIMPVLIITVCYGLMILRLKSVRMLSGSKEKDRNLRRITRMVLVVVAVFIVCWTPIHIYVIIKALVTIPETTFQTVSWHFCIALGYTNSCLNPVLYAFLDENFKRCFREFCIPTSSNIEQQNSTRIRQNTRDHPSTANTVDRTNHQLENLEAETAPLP
# Chain of human Thromboxane A2 Receptor (TXA2), TBXA2R (gene 6915) (P21731 whole entry, looked up): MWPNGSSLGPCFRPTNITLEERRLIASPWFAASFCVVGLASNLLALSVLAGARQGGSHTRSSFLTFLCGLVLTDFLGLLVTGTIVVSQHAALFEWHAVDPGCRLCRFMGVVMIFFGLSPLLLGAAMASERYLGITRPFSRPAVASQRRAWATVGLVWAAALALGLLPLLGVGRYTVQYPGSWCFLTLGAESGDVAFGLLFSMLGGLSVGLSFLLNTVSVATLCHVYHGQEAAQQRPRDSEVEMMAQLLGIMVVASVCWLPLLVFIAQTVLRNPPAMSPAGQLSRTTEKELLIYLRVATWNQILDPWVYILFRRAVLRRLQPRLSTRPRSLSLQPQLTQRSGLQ
# Chain of mouse Cholecystokinin, CCK1 Receptor (CCKA), Cckar (gene 12425) (O08786 whole entry, looked up): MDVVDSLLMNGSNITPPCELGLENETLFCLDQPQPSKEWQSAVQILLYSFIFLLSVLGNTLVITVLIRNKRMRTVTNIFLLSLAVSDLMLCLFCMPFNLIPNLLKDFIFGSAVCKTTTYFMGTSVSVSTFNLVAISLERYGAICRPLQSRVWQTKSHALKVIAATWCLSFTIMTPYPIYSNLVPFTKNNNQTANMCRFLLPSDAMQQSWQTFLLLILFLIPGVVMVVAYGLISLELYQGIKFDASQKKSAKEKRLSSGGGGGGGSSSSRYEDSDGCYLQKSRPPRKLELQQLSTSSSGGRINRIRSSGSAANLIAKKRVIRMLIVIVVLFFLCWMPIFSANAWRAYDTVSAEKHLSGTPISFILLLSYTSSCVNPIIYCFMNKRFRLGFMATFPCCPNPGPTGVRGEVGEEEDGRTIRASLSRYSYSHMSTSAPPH
# Chain of mouse Cholecystokinin, CCK2 Receptor (CCKB), Cckbr (gene 12426) (P56481 whole entry, looked up): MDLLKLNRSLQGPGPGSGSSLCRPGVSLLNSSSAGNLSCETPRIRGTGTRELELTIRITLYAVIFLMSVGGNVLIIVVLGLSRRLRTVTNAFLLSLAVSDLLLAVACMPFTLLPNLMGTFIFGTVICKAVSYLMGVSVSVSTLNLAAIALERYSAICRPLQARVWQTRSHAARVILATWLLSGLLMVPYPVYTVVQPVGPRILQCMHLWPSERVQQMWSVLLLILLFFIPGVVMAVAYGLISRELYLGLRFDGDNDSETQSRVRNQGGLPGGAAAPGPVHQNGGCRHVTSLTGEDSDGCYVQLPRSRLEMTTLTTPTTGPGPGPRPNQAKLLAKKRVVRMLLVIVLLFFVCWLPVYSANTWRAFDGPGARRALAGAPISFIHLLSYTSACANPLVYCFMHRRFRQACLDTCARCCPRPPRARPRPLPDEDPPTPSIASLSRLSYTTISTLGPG
# Chain of human Orphanin, Opioid Related Nociceptin Receptor 1 (ORL1), OPRL1 (gene 4987) (P41146 whole entry, looked up): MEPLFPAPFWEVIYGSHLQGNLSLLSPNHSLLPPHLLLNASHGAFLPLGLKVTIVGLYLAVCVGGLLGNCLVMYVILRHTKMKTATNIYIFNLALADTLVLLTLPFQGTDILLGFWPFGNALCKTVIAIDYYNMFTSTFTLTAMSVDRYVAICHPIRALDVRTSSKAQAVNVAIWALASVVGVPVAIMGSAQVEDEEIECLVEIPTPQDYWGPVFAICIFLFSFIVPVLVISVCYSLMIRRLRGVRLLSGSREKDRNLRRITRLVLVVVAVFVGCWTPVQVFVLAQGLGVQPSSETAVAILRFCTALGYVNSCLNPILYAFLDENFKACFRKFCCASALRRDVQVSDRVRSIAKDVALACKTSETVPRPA
# Chain of rat Adrenergic Receptor, Alpha 2 (Adra2), Non-selective Binding, Adra2a (gene 25083) (P22909 whole entry, looked up): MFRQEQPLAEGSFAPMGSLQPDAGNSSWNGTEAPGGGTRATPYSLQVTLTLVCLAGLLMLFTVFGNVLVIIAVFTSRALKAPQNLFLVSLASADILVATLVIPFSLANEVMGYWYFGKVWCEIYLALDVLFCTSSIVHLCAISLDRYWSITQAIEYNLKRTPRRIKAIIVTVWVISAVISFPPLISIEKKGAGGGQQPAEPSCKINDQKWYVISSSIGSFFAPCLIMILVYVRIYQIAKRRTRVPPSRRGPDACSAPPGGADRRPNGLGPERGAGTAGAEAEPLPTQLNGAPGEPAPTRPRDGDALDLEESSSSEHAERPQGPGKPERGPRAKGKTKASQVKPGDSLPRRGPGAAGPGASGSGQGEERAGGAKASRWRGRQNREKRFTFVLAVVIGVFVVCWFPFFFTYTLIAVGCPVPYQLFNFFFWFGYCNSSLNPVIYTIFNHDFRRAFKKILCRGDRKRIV
# Chain of rat Serotonin, 5-Hydroxytryptamine Receptor 1 (5HT1), Non-Selective Binding, Htr1a (gene 24473) (P19327 whole entry, looked up): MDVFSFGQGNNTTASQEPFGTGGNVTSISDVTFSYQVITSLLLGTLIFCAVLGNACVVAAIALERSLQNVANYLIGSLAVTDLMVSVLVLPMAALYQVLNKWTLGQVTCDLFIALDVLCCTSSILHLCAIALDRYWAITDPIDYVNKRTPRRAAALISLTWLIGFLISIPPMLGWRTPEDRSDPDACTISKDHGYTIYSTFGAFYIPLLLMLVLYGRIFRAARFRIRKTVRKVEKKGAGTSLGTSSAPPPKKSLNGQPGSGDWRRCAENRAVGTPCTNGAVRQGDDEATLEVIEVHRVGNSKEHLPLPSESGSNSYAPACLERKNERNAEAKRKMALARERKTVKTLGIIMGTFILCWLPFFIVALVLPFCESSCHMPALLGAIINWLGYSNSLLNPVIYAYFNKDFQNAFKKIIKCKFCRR
# Chain of rat Serotonin, 5-Hydroxytryptamine Receptor (5HT), Non-Selective Binding, Htr1a (gene 24473) (P19327 whole entry, looked up): as above
# Chain of guinea pig Serotonin, 5-Hydroxytryptamine Receptor 4 (5HT4), HTR4 (gene 100135548) (O70528 whole entry, looked up): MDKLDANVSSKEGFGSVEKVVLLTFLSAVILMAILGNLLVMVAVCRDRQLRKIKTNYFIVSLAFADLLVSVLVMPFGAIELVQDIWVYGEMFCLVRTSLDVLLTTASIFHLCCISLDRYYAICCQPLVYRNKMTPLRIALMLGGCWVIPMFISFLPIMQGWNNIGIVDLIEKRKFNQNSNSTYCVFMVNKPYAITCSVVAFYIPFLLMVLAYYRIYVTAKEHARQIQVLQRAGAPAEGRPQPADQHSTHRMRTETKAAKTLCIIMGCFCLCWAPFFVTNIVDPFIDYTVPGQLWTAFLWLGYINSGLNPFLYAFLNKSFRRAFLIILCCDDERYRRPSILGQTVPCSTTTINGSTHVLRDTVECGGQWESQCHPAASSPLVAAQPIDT
# Chain of rat Gamma-Aminobutyric Acid Type B Receptor (GABBR), Gabbr1 (gene 81657) (Q9Z0U4 whole entry, looked up): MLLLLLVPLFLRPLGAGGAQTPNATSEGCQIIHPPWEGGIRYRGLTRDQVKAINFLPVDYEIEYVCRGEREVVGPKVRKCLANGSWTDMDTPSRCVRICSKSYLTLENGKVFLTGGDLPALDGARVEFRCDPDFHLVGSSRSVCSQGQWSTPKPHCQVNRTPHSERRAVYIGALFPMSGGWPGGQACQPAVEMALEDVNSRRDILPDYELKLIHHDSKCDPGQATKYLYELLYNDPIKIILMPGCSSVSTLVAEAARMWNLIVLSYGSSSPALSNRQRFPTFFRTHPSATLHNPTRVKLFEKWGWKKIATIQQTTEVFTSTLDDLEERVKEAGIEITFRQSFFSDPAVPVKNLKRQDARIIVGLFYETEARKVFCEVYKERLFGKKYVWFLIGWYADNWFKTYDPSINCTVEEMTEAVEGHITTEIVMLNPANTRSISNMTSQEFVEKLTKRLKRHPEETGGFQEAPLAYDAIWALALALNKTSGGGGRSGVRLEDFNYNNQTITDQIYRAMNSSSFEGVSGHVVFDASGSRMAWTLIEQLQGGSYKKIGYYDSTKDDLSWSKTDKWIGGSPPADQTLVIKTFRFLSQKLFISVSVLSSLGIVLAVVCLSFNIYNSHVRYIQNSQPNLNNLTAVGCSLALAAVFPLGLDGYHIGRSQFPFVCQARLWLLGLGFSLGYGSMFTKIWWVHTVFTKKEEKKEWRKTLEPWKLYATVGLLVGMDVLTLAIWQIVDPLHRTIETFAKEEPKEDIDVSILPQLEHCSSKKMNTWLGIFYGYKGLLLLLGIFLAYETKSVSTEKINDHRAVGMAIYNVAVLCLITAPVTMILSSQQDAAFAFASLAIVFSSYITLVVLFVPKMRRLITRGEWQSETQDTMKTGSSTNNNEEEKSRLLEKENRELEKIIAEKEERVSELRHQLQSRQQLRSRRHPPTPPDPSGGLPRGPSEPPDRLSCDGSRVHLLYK
smiles,measurement,setting,value
CCCCCCCCC(=O)NCc1ccc(O)c(OC)c1,outcome,[1],inactive
O=C1C2(Cl)C3(Cl)C4(Cl)C(Cl)(Cl)C5(Cl)C3(Cl)C1(Cl)C5(Cl)C24Cl (stereo unspecified),outcome,[2],inactive
same,AC50,[3],1.63 µM (active) and 2.66 µM (active) and 1.08 µM (active)
same,outcome,[4],inactive
COc1ccc(OC)c(C=O)c1,outcome,[1],inactive
O=[N+]([O-])c1ccc(O)c([N+](=O)[O-])c1,AC50,[5],25 µM (active)
Clc1ccc(C2(Cn3cncn3)CC(Br)CO2)c(Cl)c1 (stereo unspecified),outcome,[6],inactive
CC(C)(C)CC(C)(C)c1ccc(O)cc1,AC50,[1],43.7 µM (active)
same,AC50,[2],12 µM (active)
same,AC50,[3],16.7 µM (active)
same,outcome,[5],inactive
CCSC(C)CC1CC(=O)C(C(CC)=NOC/C=C/Cl)=C(O)C1 (stereo unspecified),AC50,[1],3.42 µM (active)
CCOP(=S)(OCC)SCSP(=S)(OCC)OCC,outcome,[3],inactive
C(=NC1CCCCC1)=NC1CCCCC1,AC50,[1],2.87 µM (active)
CCOC(=O)Nc1cccc(OC(=O)Nc2ccccc2)c1,AC50,[7],20.3 µM (active)
ClC1=C(Cl)[C@]2(Cl)[C@H]3[C@H]([C@H]4C=C[C@H]3C4)[C@@]1(Cl)C2(Cl)Cl,outcome,[3],inactive
O=C(O)C(F)(F)C(F)(F)C(F)(F)C(F)(F)C(F)(F)C(F)(F)C(F)(F)C(F)(F)C(F)(F)C(F)(F)F,outcome,[1],inactive
same,AC50,[3],12.4 µM (active)
CCN1CCC2(CC1)COc1cc3c(cc12)N(C(=O)c1ccc(-c2ccc(-c4nnc(C)o4)cc2C)cc1)CC3,outcome,[8],inactive
same,AC50,[9],12.5 µM (active)
same,AC50,[10],11.9 µM (active)
same,AC50,[11],2.96 µM (active)
same,AC50,[12],23.4 µM (active)
same,AC50,[13],16.4 µM (active)
same,AC50,[14],10.9 µM (active)
same,AC50,[15],18.6 µM (active)
